Test results as given in PubChem BioAssay.
The source made the active and inactive calls.

What was measured:
[1] = small molecules captured by biotinylated probe aFSTL3 – biochemical, small-molecule microarray, fluorescence 635/667, stem cell growth factor project, primary screen (AID 1064); settings: higher = more signal;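 note: measures binding of the biotinylated anti-FSTL3 antibody to printed compounds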
[2] = binders from COS7 lysate, DM2A8 probe, primary screen, torsin A project, cell lysate, small-molecule microarray, fluorescence 635/667 (AID 1065); settings: higher = more signal, COS7 lysate expressing mutant human TOR1A
[3] = small molecules captured by biotinylated probe aFGF2 – biochemical, small-molecule microarray, fluorescence 635/667, stem cell growth factor project, primary screen (AID 1067); settings: higher = more signal;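 note: measures binding of biotinylated aFGF2 protein to printed compounds on slides; z-score merges feature fluorescence and signal-to-noise across triplicate slides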
[4] = small molecules captured by biotinylated probe aFGF10 – biochemical, small-molecule microarray, fluorescence 635/667, stem cell growth factor project, primary screen (AID 1071); settings: higher = more signal;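 note: score merges 667 nm spot intensity and signal to noise from triplicate slides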
[5] = molecular target: Neurogenic locus notch homolog protein 2 (Homo sapiens) (UniProt Q04721); test: small molecules binding Notch2 protein – biochemical, small-molecule microarray, 635 nm fluorescence, stem cell growth factors, primary screen (AID 1073); settings: higher = more signal
Sequence of Neurogenic locus notch homolog protein 2 (Homo sapiens) (Q04721 whole entry, looked up, canonical isoform): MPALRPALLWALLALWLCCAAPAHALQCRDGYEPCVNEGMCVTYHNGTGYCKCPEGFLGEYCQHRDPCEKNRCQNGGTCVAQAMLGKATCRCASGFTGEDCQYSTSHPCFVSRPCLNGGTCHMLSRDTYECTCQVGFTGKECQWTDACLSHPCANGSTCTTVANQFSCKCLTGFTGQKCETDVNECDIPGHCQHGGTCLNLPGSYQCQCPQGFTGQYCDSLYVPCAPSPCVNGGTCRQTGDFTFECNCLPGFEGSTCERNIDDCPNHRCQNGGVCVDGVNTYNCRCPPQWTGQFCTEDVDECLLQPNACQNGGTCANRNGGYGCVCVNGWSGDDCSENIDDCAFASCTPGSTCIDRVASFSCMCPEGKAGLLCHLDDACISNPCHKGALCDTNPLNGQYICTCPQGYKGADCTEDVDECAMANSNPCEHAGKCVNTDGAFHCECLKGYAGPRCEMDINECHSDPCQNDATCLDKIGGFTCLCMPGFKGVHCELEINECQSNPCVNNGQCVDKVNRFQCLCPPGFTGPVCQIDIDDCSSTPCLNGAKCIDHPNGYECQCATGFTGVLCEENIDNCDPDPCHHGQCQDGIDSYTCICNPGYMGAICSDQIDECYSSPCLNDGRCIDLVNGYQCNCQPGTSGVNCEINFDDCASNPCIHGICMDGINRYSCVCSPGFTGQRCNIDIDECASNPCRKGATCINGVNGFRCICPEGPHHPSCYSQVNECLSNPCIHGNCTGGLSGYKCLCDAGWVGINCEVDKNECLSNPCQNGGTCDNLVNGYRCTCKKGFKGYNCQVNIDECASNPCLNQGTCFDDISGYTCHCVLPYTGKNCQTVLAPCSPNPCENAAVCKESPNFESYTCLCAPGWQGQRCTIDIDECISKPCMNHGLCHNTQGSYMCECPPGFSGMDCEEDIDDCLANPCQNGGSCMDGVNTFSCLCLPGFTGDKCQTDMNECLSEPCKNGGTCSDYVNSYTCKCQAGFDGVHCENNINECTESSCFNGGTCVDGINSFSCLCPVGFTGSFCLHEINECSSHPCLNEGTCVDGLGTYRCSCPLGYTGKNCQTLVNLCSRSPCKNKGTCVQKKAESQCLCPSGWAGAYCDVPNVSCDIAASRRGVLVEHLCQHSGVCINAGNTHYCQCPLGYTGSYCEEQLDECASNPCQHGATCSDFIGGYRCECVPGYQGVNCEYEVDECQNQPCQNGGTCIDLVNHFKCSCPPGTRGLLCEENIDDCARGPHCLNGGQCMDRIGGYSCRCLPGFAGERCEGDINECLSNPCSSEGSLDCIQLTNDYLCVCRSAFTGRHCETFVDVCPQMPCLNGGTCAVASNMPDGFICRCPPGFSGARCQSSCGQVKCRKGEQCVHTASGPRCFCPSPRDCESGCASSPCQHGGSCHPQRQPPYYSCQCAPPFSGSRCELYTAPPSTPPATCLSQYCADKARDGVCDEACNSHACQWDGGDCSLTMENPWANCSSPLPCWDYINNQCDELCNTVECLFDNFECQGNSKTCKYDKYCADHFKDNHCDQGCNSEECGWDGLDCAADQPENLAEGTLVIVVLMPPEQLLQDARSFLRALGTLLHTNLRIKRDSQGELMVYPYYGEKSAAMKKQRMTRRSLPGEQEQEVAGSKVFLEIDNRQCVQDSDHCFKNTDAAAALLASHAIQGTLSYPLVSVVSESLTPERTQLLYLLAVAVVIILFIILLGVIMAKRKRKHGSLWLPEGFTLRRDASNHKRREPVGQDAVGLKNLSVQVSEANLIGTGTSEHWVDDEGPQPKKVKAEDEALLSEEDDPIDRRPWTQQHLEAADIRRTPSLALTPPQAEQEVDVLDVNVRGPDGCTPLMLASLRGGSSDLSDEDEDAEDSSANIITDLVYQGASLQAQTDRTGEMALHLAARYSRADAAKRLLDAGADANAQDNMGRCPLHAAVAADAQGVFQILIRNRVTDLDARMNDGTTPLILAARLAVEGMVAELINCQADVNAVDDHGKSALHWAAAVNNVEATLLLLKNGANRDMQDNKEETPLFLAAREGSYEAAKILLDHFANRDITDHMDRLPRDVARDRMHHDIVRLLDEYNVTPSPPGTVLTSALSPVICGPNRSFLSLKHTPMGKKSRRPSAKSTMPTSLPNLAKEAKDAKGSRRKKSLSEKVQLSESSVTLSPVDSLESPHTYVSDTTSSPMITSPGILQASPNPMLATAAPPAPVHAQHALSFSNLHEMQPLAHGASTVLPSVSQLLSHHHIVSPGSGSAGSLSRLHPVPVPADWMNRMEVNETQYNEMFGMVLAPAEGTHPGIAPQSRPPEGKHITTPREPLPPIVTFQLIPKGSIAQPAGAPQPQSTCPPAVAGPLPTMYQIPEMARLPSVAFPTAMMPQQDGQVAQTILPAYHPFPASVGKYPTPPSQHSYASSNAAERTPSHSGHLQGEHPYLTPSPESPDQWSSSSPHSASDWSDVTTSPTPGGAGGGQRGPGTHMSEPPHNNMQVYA

[6] = molecular target: Pro-neuregulin-1, membrane-bound isoform (Homo sapiens) (UniProt Q02297); test: small molecules binding neuregulin-1 protein – biochemical, small-molecule microarray, fluorescence 635/667, psychiatric disease protein project, primary screen (AID 1075); settings: NRG1 binding, 635 nm fluorescence, higher = more signal;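 note: score combines 667 nm spot fluorescence with signal to noise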
Sequence of Pro-neuregulin-1, membrane-bound isoform (Homo sapiens) (Q02297 whole entry, looked up, the tested form may be a part, canonical isoform): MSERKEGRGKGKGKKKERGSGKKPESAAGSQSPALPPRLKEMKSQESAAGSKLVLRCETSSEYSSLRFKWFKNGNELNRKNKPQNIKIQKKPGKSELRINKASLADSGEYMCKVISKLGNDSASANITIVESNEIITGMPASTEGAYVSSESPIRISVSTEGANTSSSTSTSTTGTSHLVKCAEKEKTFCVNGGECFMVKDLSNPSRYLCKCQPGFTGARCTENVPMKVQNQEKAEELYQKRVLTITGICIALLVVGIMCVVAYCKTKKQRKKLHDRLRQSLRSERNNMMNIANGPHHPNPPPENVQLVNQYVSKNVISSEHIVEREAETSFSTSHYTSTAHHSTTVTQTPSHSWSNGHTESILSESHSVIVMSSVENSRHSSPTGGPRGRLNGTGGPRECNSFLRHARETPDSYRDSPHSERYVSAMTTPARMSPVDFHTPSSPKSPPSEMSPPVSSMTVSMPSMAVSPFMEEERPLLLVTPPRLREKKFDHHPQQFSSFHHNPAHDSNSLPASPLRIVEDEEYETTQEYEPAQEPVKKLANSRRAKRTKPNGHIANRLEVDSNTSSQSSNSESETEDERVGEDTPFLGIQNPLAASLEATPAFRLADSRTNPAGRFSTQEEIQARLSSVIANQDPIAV

[7] = test system: Neuregulin-1 EGF-like domain; test: small molecules binding NRG1 EGF domain – biochemical, small-molecule microarray, 635 nm fluorescence, primary screen (AID 1081); settings: higher = more signal;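 note: binding of the protein to compounds printed on small-molecule microarray slides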
[8] = FRG1 expression reporter modulators in myotubes – cell-based, C2C12 myotubes, firefly/Renilla luciferase, luminescence, FRG1 inhibition for FSHD, primary screen (AID 1084); settings: FRG1 promoter luciferase, higher = more signal, called active from +8 up or from −8 down
[9] = small molecules captured by biotinylated probe aFST – biochemical, small-molecule microarray, fluorescence 635/667, stem cell growth factor project, primary screen (AID 1086); settings: higher = more signal;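 note: score merges 667 nm fluorescence with signal-to-noise of each printed compound spot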
[10] = binders of probe aHhip on microarray, primary screen, stem cell growth factor project, biochemical, small-molecule microarray, fluorescence 635/667 (AID 1087); settings: higher = more signal;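 note: score merges spot fluorescence at 667nm with spot signal to noise ratio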

SMILES	composite z-score [1]	composite z-score [2]	composite z-score [3]	composite z-score [4]	composite z-score [5]	composite z-score [6]	composite z-score [7]	z-score [8]	composite z-score [9]	composite z-score [10]
COC(=O)[C@@]1(Cc2ccccc2)[C@H]2c3cc(C(=O)N4CCCC4)n(Cc4ccccn4)c3C[C@H]2CN1C(=O)c1ccccc1	0.731	0.415	0.589	1.14	1.52	2.18	1.35	2.5 (inactive)	1.65	0.257
CC(C)c1ccc(NN2C(C(O)c3ccc4c(c3)OCO4)C=CC3C(=O)N(c4ccccc4)C(=O)C32)cc1 (stereo not given)	0.542	0.461	0.0899	0.839	1.34	1.82	1.24	2.22 (inactive)	1.07	0.103
CC(CCN1CCc2nc(-c3ccccc3)c(-c3ccccc3)cc2C1)=NO[C@H](C)c1cn([C@@H]2COC[C@H]2O)nn1	-0.388	1.4	-0.0867	0.259	0.295	0.646	1.03	-0.203 (inactive)	0.133	-0.0237
CCOC(=O)CCN1C(=O)[C@H]2[C@H]3[C@H](O)[C@H](O)CC(=NOCc4ccccc4)[C@@H]3CC[C@H]2C1=O	-0.572	0.227	-0.201	0.193	0.93	0.22	0.588	-0.48 (inactive)	0.0033	-0.0645
O=C(CS)NCCCCCNC(=O)[C@@H]1C[C@@H]2C(=O)N[C@@H](Cc3ccccc3)C(=O)N2[C@@H]1c1ccc(O)cc1	0.154	0.524	-0.0766	0.435	-0.138	0.67	1.36	1.2 (inactive)	0.0658	-0.0994
C[C@H]1CC[C@@H](C(=O)O)N[C@@H]1c1ccc(C#CCN(C)C)cc1	-0.326	0.451	-0.0943	0.185	0.608	0.115	0.0934	-0.794 (inactive)	0.629	-0.119
COc1ccccc1CN1C(=O)c2ccccc2[C@@H](C(=O)NCC(F)(F)F)[C@@H]1c1ccc(CO)cc1	-0.271	0.683	-0.0829	0.0992	0.654	1.17	1.39	-3 (inactive)	0.19	-0.0994
COC(=O)CC1OC1[C@H](C)[C@@H](OC)C(C)C (stereo not given in full)	-0.243	-0.0917	-0.201	0.123	-0.624	-0.407	-0.102	1.24 (inactive)	0.0068	-0.316
COC(=O)[C@H]1COC(c2ccc(OCCCO)cc2)=N1	0.971	-0.354	-0.0425	-0.576	0.115	-0.0556	0.207	0.97 (inactive)	0.179	-0.0618
CCOC(=O)[C@H](Cc1ccccc1)NC(=O)CCC1CC(OC(=O)NCc2ccc3c(c2)OCO3)CC2(CCCC(COC(=O)NCC(c3ccccc3)c3ccccc3)O2)O1 (stereo not given in full)	-0.655	0.805	-0.151	0.211	0.883	0.716	1.03	1.26 (inactive)	0.359	-0.306
O=C1[C@H]2[C@H]3[C@H](O)[C@H](O)CC(=NOCc4ccccc4)[C@H]3CC[C@H]2C(=O)N1C[C@@H]1CCCO1	-0.493	-0.259	-0.133	0.717	0.564	0.512	0.792	-0.187 (inactive)	0.14	-0.123
CC(C)=CCCC(C)=CCON=C1[C@H]2CCn3c(=O)n(Cc4cc5c(cc4Cl)OCO5)c(=O)n3[C@H]2[C@H](O)[C@@H]2O[C@H]12	-0.405	1.2	-0.0481	0.262	0.405	0.0535	0.177	0.752 (inactive)	0.661	-0.328
C[C@H](c1ccccc1)N1C(=O)[C@H]2[C@@H]3C(=CC[C@H]2C1=O)C(=O)[C@H]1O[C@H]1[C@H]3O	-0.518	0.34	-0.135	0.134	0.582	-0.198	-0.133	14.4 (active)	0.128	-0.289
O=C(NN=C1C[C@@H](O)[C@@H](O)[C@@H]2[C@@H]3C(=O)N(c4cccc(Oc5ccccc5)c4)C(=O)[C@@H]3CC[C@@H]12)OCc1ccccc1	0.103	-0.336	-0.0891	0.0457	0.222	0.259	-0.157	0.31 (inactive)	0.274	0.2
COC(=O)[C@H](C)NC(=O)CCC1CC(OC(=O)NCc2cccc3ccccc23)CC2(CCCC(COC(=O)NCC3CCCCC3)O2)O1 (stereo not given in full)	-0.641	0.585	-0.0775	0.406	1.34	1.06	1.16	0.619 (inactive)	0.715	0.21
COC(=O)[C@]1(CO)N=C(c2ccc(OCCCO)cc2)O[C@@H]1c1ccccc1N=[N+]=[N-]	0.0947	0.525	-0.0614	-0.0477	0.01	1.25	0.938	2.29 (inactive)	0.138	-0.39
